# Measurements as given in PubChem BioAssay (NCATS).
# Values joined by “and” are separate entries in the source; they are usually repeats but may differ in a detail not shown here. Identical values can stand only once. Results filed as inconclusive are left out. A call without a number means that no potency is given here. A number with no mark means an inactive call. Active and inactive are the calls of the source. The call rests on the fitted dose curve; in most records, active means well fitted curve in the direction sought with a large enough effect; inconclusive means small, poorly fitted or top-dose-only effect, or another doubt; inactive means no such curve, though single readings can be large; an effect the other way counts as inactive or inconclusive.
# Assays:
# [1] = Primary qHTS for inhibitors of nuclear receptor binding SET domain protein 2 (NSD2) in an isogenic RCH-ACV NSD2 p.E1099K mutant (9B) (AID 1645876); further: nearly all actives have a fitted effect of over 70% in size; further: potency means the concentration at half of the fitted maximal effect
# [2] = Primary qHTS for inhibitors of nuclear receptor binding SET domain protein 2 (NSD2) in an RCH-ACV wild type WT cells (2C) (AID 1645877); further: nearly all actives have a fitted effect of over 70% in size; further: potency means the concentration at half of the fitted maximal effect
# [3] = biological target: Rap guanine nucleotide exchange factor 3 (Homo sapiens) (UniProt O95398); assay: Confirmatory qHTS for antagonist of cAMP-regulated guanine nucleotide exchange factor 3 (EPAC1) (AID 1645880); further: nearly all actives have a fitted effect of over 55% in size; further: potency means the concentration at half of the fitted maximal effect
# Rap guanine nucleotide exchange factor 3 (Homo sapiens), sequence (O95398 whole entry, looked up): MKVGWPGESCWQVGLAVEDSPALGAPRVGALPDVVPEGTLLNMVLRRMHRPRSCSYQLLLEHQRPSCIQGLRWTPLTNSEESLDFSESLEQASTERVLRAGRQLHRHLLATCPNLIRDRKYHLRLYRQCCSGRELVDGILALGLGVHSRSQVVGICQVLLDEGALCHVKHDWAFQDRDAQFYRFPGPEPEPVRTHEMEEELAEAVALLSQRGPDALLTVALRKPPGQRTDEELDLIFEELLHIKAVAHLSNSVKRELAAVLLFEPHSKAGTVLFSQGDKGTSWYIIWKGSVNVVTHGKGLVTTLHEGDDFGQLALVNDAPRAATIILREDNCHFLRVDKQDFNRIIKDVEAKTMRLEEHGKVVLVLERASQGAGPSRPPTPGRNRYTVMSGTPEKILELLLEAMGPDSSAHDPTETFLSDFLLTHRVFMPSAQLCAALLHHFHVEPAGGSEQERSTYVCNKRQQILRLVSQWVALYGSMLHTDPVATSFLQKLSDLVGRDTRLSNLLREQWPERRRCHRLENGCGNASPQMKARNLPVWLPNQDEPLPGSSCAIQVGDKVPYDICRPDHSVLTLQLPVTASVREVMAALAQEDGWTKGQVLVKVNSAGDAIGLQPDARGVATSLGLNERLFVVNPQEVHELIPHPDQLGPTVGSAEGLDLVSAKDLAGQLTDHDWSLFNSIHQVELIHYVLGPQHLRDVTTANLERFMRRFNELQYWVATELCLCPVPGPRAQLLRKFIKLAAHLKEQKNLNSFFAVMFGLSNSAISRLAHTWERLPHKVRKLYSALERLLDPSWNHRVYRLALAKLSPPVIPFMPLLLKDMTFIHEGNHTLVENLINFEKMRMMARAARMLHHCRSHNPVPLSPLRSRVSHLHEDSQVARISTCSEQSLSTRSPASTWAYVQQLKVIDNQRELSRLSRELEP
# Procedure, shortened: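 Released BODIPY-GDP fluoresces less than Rap1-bound BODIPY-GDP; the signal is followed at 480/540 nm at 5-min intervals over 30 min, after 5 min at room temperature. Reactions contain 100 nM EPAC1, 250 nM RAP1B-BODIPY-GDP and 50 uM GDP; results are normalized to ATA and DMSO.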
# [4] = biological target: Rap guanine nucleotide exchange factor 3 (Homo sapiens) (UniProt O95398); assay: Confirmatory qHTS for agonist of cAMP-regulated guanine nucleotide exchange factor 3 (EPAC1) (AID 1645881); further: nearly all actives have a fitted effect of over 75% in size; further: potency means the concentration at half of the fitted maximal effect;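 on activation: EPAC1 catalysed release of BODIPY-GDP from Rap1B seen as fluorescence loss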
# [5] = biological target: Rap guanine nucleotide exchange factor 4 (Homo sapiens) (UniProt Q8WZA2); assay: Confirmatory qHTS for agonist of cAMP-regulated guanine nucleotide exchange factor 4 (EPAC2) (AID 1645884);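 further: nucleotide exchange releases bodipy-GDP from Rap1 and this lowers its fluorescence; nearly all actives have a fitted effect of over 65% in size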; further: potency means the concentration at half of the fitted maximal effect
# Rap guanine nucleotide exchange factor 4 (Homo sapiens), sequence (Q8WZA2 whole entry, looked up): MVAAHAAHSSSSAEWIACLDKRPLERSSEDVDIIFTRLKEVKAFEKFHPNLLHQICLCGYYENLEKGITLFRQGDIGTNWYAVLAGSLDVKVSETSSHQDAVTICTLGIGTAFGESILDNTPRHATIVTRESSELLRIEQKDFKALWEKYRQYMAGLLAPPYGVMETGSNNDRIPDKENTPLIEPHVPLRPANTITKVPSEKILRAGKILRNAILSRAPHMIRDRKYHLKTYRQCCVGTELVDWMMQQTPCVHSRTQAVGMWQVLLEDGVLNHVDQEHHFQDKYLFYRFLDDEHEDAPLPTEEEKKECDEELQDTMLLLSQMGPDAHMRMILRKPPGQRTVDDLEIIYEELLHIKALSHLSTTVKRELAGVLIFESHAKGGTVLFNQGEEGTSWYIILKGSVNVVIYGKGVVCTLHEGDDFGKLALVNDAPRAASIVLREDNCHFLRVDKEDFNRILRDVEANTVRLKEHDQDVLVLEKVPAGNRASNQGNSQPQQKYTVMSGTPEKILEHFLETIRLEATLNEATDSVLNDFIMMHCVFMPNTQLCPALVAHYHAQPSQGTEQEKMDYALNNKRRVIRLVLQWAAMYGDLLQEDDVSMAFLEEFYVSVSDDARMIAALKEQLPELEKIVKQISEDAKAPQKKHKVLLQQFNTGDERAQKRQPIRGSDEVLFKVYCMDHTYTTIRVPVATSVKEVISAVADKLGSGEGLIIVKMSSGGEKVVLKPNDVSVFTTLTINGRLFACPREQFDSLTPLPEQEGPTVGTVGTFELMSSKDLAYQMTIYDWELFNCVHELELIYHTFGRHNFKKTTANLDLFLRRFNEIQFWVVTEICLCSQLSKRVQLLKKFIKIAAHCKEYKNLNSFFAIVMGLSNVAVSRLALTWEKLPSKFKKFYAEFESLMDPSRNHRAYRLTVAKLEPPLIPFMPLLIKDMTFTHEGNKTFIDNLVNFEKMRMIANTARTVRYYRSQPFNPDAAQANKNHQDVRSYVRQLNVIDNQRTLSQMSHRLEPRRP
# [6] = biological target: Rap guanine nucleotide exchange factor 4 (Homo sapiens) (UniProt Q8WZA2); assay: Confirmatory qHTS for antagonist of cAMP-regulated guanine nucleotide exchange factor 4 (EPAC2) (AID 1645885); further: nearly all actives have a fitted effect of over 25% in size; further: potency means the concentration at half of the fitted maximal effect
# [7] = biological target: Metallo-beta-lactamase type 2 (Klebsiella pneumoniae) (UniProt C7C422); assay: qHTS to identify inhibitors of the New Delhi Metallo-beta-lactamase (NDM): assay validation screen against the NCATS LOPAC Collection (AID 1794843);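 further: nitrocefin turnover by NDM-1 measured as 485 nm absorbance at plateau; series mostly up to about 38 µM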
# Metallo-beta-lactamase type 2 (Klebsiella pneumoniae), sequence (C7C422 whole entry, looked up): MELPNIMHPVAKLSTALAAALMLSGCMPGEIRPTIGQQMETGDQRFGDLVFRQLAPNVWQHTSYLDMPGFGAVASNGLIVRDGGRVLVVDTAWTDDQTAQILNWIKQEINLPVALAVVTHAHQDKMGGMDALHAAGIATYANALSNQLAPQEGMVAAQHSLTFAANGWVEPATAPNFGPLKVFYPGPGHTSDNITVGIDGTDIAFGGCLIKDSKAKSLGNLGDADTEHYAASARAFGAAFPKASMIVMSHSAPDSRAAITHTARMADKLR
# Procedure, shortened: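 NDM-1 at 2 nM final in 50 mM HEPES pH 7.0 with 1 uM ZnSO4 and 0.01% Tween20 was preincubated with library compounds in DMSO. Nitrocefin (50 uM stock) was then added, and absorbance at 485 nm was read at the kinetic plateau.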
# [8] = biological target: Rap guanine nucleotide exchange factor 3 (Homo sapiens) (UniProt O95398); assay: Counterscreen qHTS for agonist of cAMP-regulated guanine nucleotide exchange factor 3 (EPAC1) (AID 1645889); further: nearly all actives have a fitted effect of over 40% in size
# Procedure, shortened: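 Rap1B–BODIPY-GDP (250 nM) with 50 uM GDP; compounds pin-transferred to 9.74 nM–152 uM final (activator) or from 7.32 nM upwards (inhibitor). Fluorescence Ex/Em 480/540 nm read at 5 and 30 min, then after adding cAMP or buffer, at room temperature.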
smiles,measurement,setting,value
CC1(C)S[C@@H]2[C@H](NC(=O)[C@H](N)c3ccc(O)cc3)C(=O)N2[C@H]1C(=O)O,Potency,[1],inactive
same,Potency,[2],inactive
O=C(OCc1ccccc1)c1ccccc1,Potency,[1],inactive
same,Potency,[2],inactive
CC(C)OC(=O)c1cc(C(=O)OC(C)C)cc([N+](=O)[O-])c1,Potency,[1],inactive
same,Potency,[2],inactive
CC(C(=O)O)c1ccc2c(c1)[nH]c1ccc(Cl)cc12 (configuration not stated),Potency,[1],inactive
same,Potency,[2],inactive
CC(C(=O)O)c1ccc(C(=O)c2ccccc2)s1 (configuration not stated),Potency,[1],inactive
same,Potency,[2],inactive
Cc1onc(-c2c(F)cccc2Cl)c1C(=O)N[C@@H]1C(=O)N2[C@@H]1SC(C)(C)[C@@H]2C(=O)O,Potency,[1],inactive
same,Potency,[2],inactive
CCNC(=O)[C@H]1O[C@@H](n2cnc3c(N)nc(NCCc4ccc(CCC(=O)O)cc4)nc32)[C@H](O)[C@@H]1O,Potency,[1],inactive
same,Potency,[2],inactive
CN(C)CCn1nnnc1SCC1=C(C(=O)O)N2C(=O)[C@@H](NC(=O)Cc3csc(N)n3)[C@H]2SC1,Potency,[1],inactive
same,Potency,[2],inactive
N#C/C(=C\c1ccc(O)c(O)c1)C(=O)NCCCc1ccccc1,Potency,[1],14.6 µM (active)
same,Potency,[2],16.4 µM (active)
same,Potency,[3],15.7 µM (active)
same,Potency,[4],inactive
same,Potency,[5],inactive
Cc1ccc(C(=O)c2ccc(CC(=O)O)n2C)cc1,Potency,[1],inactive
same,Potency,[2],inactive
CCCCCCCCCCCCCCCC(=O)OC(C)C,Potency,[1],inactive
same,Potency,[2],inactive
CC1(C)S[C@@H]2[C@H](NC(=O)[C@H](NC(=O)N3CCN(S(C)(=O)=O)C3=O)c3ccccc3)C(=O)N2[C@H]1C(=O)O,Potency,[1],inactive
same,Potency,[2],inactive
O=C1NC(=O)/C(=C/c2ccc(-c3ccc(F)cc3O)o2)S1,Potency,[1],14.8 µM (active)
same,Potency,[2],10.5 µM (active)
same,Potency,[3],55.9 µM (active)
same,Potency,[4],inactive
same,Potency,[5],inactive
same,Potency,[6],9.87 µM (active)
same,Potency,[7],inactive
COc1cc(CNC(=O)CCCC/C=C/C(C)C)ccc1O,Potency,[1],7.28 µM (active) and 4.68 µM (active)
same,Potency,[2],7.28 µM (active) and 4.17 µM (active)
CCNc1nc2c(ncn2[C@H]2C[C@H](O)[C@@H](CO)O2)c(=O)[nH]1,Potency,[1],inactive
same,Potency,[2],inactive
N#C/C(=C\c1ccc(O)c(O)c1)C(=O)NCc1ccccc1,Potency,[1],9.2 µM (active) and 13.2 µM (active)
same,Potency,[2],9.2 µM (active) and 11.8 µM (active)
O=C(O)/C=C\C(=O)O,Potency,[1],inactive
same,Potency,[2],inactive
Nc1ccc([N+](=O)[O-])cc1O,Potency,[1],6.86 µM (active)
same,Potency,[2],7.7 µM (active)
C=CCc1cccc(/C=N/NC(=O)CN2CCN(Cc3ccccc3)CC2)c1O,Potency,[1],7.42 µM (active)
same,Potency,[2],7.42 µM (active)
CCCCCCCCCCCC(=O)[O][Sn]([CH2]CCC)([CH2]CCC)[O]C(=O)CCCCCCCCCCC,Potency,[1],inactive
same,Potency,[2],inactive
O=C(O)[C@H](CC(=O)N1C[C@H]2CCCC[C@H]2C1)Cc1ccccc1,Potency,[1],inactive
same,Potency,[2],inactive
Nc1cc(-c2ccncc2)c[nH]c1=O,Potency,[1],inactive
same,Potency,[2],inactive
same,Potency,[3],inactive
same,Potency,[4],inactive
same,Potency,[5],inactive
same,Potency,[6],inactive
COc1ccnc2c1CCCCC2S(=O)c1nc2ccccc2[nH]1 (configuration not stated),Potency,[1],inactive
same,Potency,[2],inactive
CC(=O)[C@]1(O)Cc2c(O)c3c(c(O)c2[C@@H](O[C@H]2C[C@H](N)[C@H](O)[C@H](C)O2)C1)C(=O)c1c(O)cccc1C3=O,Potency,[3],inactive
same,Potency,[4],70.6 µM (active)
same,Potency,[5],79.3 µM (active)
same,Potency,[6],inactive
COC(=O)[C@H]1[C@H]2C[C@@H]3c4[nH]c5cc(OC)ccc5c4CCN3C[C@H]2C[C@@H](OC(=O)/C=C/c2cc(OC)c(OC)c(OC)c2)[C@@H]1OC,Potency,[2],inactive
same,Potency,[3],inactive
same,Potency,[4],inactive
same,Potency,[6],inactive
COc1ccc(/C=C/C(=O)Nc2ccccc2C(=O)O)cc1OC,Potency,[1],inactive
same,Potency,[2],inactive
same,Potency,[7],inactive
CN[C@H](CC(C)C)C(=O)N[C@H]1C(=O)N[C@@H](CC(N)=O)C(=O)N[C@H]2C(=O)N[C@H]3C(=O)N[C@H](C(=O)N[C@H](C(=O)O)c4cc(O)cc(O)c4-c4cc3ccc4O)[C@H](O)c3ccc(c(Cl)c3)Oc3cc2cc(c3O[C@@H]2O[C@H](CO)[C@@H](O)[C@H](O)[C@H]2O[C@H]2C[C@](C)(N)[C@H](O)[C@H](C)O2)Oc2ccc(cc2Cl)[C@H]1O,Potency,[1],inactive
same,Potency,[2],inactive
same,Potency,[7],inactive
O=C1O/C(=C/Br)CCC1c1cccc2ccccc12 (configuration not stated),Potency,[4],inactive
same,Potency,[5],inactive
same,Potency,[6],49.4 µM (active)
Cc1c(Nc2ncccc2C(=O)O)cccc1C(F)(F)F,Potency,[2],inactive
N#C/C(=C\c1ccc(O)c(O)c1)C(=O)c1ccc(O)c(O)c1,Potency,[3],0.794 µM (active)
same,Potency,[4],inactive
same,activation,[5],"1.63% [at 17.1 µM, percent relative to cAMP agonist control]"
same,"activity change, negative = inhibition",[6],16.6% [at 12.7 µM]
same,outcome,[8],inactive
same,Potency,[7],inactive
